“And” between values parts separate entries of the source, which are not always exact repeats. Equal values may be shown once. In all, about 5,500 compounds went through this assay and about 2,000 (36%) were called active. Not shown: some 18% with an inconclusive outcome. No stated cut-off is given here; in the data, active means normalized growth mostly below about 0.91 (no sharp cut-off); inconclusive means no clear call, values can overlap the other calls; inactive means mostly above about 0.92. This is one part of the list.
Assay: chemical genetic growth profiling, strain panel (AID 1159580);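 further: tested at 20 µM; growth read once vehicle control cultures reached saturation at 30 °C; 1 = growth at the plate median or of vehicle wells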
Settings: S. cerevisiae deletion strains, growth OD

Measured: normalized growth

CN(Cc1cnc2nc(N)nc(N)c2n1)c1ccc(C(=O)N[C@H](CCC(=O)O)C(=O)O)cc1
inactive: locus YAL040C, strain CLN3, stronger effect = lower value 1 | locus YER002W, strain NOP16, stronger effect = lower value 0.996 | locus YNL175C, strain NOP13, stronger effect = lower value 1 | locus YNL197C, strain WHI3, stronger effect = lower value 1.01 | locus YNL224C, strain SQS1, stronger effect = lower value 0.981 | locus YOR083W, strain WHI5 (second series), stronger effect = lower value 1.04 | locus YPL241C, strain CIN2, stronger effect = lower value 0.984

Nc1nc2c(c(=O)[nH]1)N(C=O)C(CNc1ccc(C(=O)N[C@@H](CCC(=O)O)C(=O)O)cc1)CN2 (some centres not stated)
inactive: locus YAL021C, strain ccr4, stronger effect = lower value 0.973 | locus YAL026C, strain drs2, stronger effect = lower value 1 | locus YAL030W, strain snc1, stronger effect = lower value 0.969 | locus YBL061C, strain skt5, stronger effect = lower value 0.975 | locus YBR009C, strain hhf1, stronger effect = lower value 1.02 | locus YBR021W, strain FUR4, stronger effect = lower value 0.988 | locus YBR023C, strain chs3, stronger effect = lower value 0.971 | locus YBR171W, strain sec66, stronger effect = lower value 0.94 | locus YBR229C, strain ROT2, stronger effect = lower value 0.991 | locus YBR231C, strain swc5, stronger effect = lower value 0.943 | locus YBR279W, strain paf1, stronger effect = lower value 0.991 | locus YCL011C, strain gbp2, stronger effect = lower value 0.99 | locus YCL016C, strain dcc1, stronger effect = lower value 1.02 | locus YCL029C, strain bik1, stronger effect = lower value 0.985 | locus YCL061C, strain MRC1, stronger effect = lower value 0.964 | locus YCL069W, strain vba3, stronger effect = lower value 0.971 | locus YCR088W, strain abp1, stronger effect = lower value 0.971 | locus YDL005C, strain med2, stronger effect = lower value 0.963 | locus YDL035C, strain GPR1, stronger effect = lower value 1.01 | locus YDL040C, strain nat1, stronger effect = lower value 0.974 | locus YDL074C, strain BRE1, stronger effect = lower value 0.999 | locus YDL101C, strain DUN1, stronger effect = lower value 0.987 | locus YDL185W, strain tfp1, stronger effect = lower value 0.986 | locus YDL192W, strain arf1, stronger effect = lower value 0.981 | locus YDR001C, strain nth1, stronger effect = lower value 0.956 | locus YDR069C, strain doa4, stronger effect = lower value 0.94 | locus YDR101C, strain arx1, stronger effect = lower value 1 | locus YDR137W, strain rgp1, stronger effect = lower value 0.947 | locus YDR159W, strain sac3, stronger effect = lower value 1.01 | locus YDR162C, strain NBP2, stronger effect = lower value 1 | locus YDR195W, strain ref2 0.906 | locus YDR297W, strain sur2, stronger effect = lower value 0.972 | locus YDR318W, strain mcm21, stronger effect = lower value 0.985 | locus YDR334W, strain swr1, stronger effect = lower value 0.934 | locus YDR335W, strain msn5, stronger effect = lower value 0.964 | locus YDR388W, stronger effect = lower value 0.985 | locus YDR392W, strain spt3, stronger effect = lower value 1.1 | locus YDR502C, strain sam2, stronger effect = lower value 0.985 | locus YEL003W, strain gim4, stronger effect = lower value 0.971 | locus YEL037C, strain rad23, stronger effect = lower value 0.978 | locus YEL061C, strain CIN8 (second series), stronger effect = lower value 0.953 | locus YEL061C, strain CIN8, stronger effect = lower value 0.996 | locus YER015W, strain faa2, stronger effect = lower value 1.01 | locus YER016W, strain bim1, stronger effect = lower value 0.99 | locus YER110C, stronger effect = lower value 0.978 | locus YER111C, strain swi4, stronger effect = lower value 0.968 | locus YER155C, strain BEM2 (second series), stronger effect = lower value 0.954 | locus YER155C, strain BEM2, stronger effect = lower value 0.981 | locus YER167W, strain BCK2, stronger effect = lower value 0.993 | locus YFR010W, strain ubp6, stronger effect = lower value 0.931 | locus YGL078C, strain dbp3, stronger effect = lower value 0.967 | locus YGL086W, strain mad1, stronger effect = lower value 1 | locus YGL167C, strain pmr1, stronger effect = lower value 0.957 | locus YGL173C, strain kem1, stronger effect = lower value 0.966 | locus YGL227W, strain vid30, stronger effect = lower value 0.964 | locus YGL240W, strain doc1, stronger effect = lower value 0.94 | locus YGL248W, strain PDE1, stronger effect = lower value 0.982 | locus YGL253W, strain hxk2, stronger effect = lower value 0.986 | locus YGR135W, strain pre9, stronger effect = lower value 0.945 | locus YGR252W, strain gcn5, stronger effect = lower value 0.948 | locus YHR013C, strain ard1, stronger effect = lower value 0.972 | locus YHR027C, strain rpn1, stronger effect = lower value 0.972 | locus YHR030C, strain SLT2, stronger effect = lower value 0.993 and 0.985 | locus YHR079C, strain IRE1 (second series), stronger effect = lower value 0.989 | locus YHR079C, strain IRE1, stronger effect = lower value 1 | locus YHR094C, strain hxt1, stronger effect = lower value 0.984 | locus YHR129C, strain ARP1, stronger effect = lower value 0.99 | locus YHR142W, strain chs7, stronger effect = lower value 0.957 | locus YHR200W, strain rpn10, stronger effect = lower value 0.986 | locus YIL066C, strain RNR3, stronger effect = lower value 0.989 | locus YIL073C, strain SPO22, stronger effect = lower value 1.01 | locus YIL125W, strain kgd1, stronger effect = lower value 0.989 | locus YIR030C, strain dcg1, stronger effect = lower value 0.979 | locus YJL092W, strain hpr5, stronger effect = lower value 0.963 | locus YJL095W, strain BCK1 (second series), stronger effect = lower value 0.967 | locus YJL095W, strain BCK1, stronger effect = lower value 0.975 and 1.02 | locus YJL115W, strain asf1, stronger effect = lower value 0.949 | locus YJL129C, strain trk1, stronger effect = lower value 0.954 | locus YJL134W, strain LCB3, stronger effect = lower value 0.991 | locus YJL154C, strain vps35, stronger effect = lower value 0.959 | locus YJL164C, strain tpk1, stronger effect = lower value 1.02 | locus YJL166W, strain qcr8, stronger effect = lower value 0.932 | locus YJL168C, strain set2, stronger effect = lower value 0.981 | locus YJL187C, strain SWE1 (second series), stronger effect = lower value 0.985 | locus YJL187C, strain SWE1, stronger effect = lower value 0.977 | locus YJR043C, strain POL32, stronger effect = lower value 1.01 | locus YJR066W, strain TOR1, stronger effect = lower value 0.969 | locus YJR075W, strain HOC1, stronger effect = lower value 0.993 | locus YKL009W, strain mrt4, stronger effect = lower value 0.996 | locus YKL068W, stronger effect = lower value 0.991 | locus YKL085W, strain MDH1 (second series), stronger effect = lower value 0.979 | locus YKL085W, strain MDH1, stronger effect = lower value 0.979 | locus YKL160W, strain elf1, stronger effect = lower value 0.972 | locus YKL190W, strain CNB1, stronger effect = lower value 1 | locus YKR001C, strain vps1, stronger effect = lower value 0.997 | locus YKR026C, strain gcn3, stronger effect = lower value 0.961 | locus YKR091W, strain srl3, stronger effect = lower value 0.984 | locus YLL001W, strain dnm1, stronger effect = lower value 0.926 | locus YLL026W, stronger effect = lower value 0.948 | locus YLL041C, strain sdh2, stronger effect = lower value 0.976 | locus YLR027C, strain aat2, stronger effect = lower value 0.958 | locus YLR039C, strain RIC1, stronger effect = lower value 0.958 | locus YLR058C, strain SHM2, stronger effect = lower value 0.983 | locus YLR102C, strain apc9, stronger effect = lower value 0.989 | locus YLR113W, strain HOG1, stronger effect = lower value 1.02 | locus YLR221C, strain rsa3, stronger effect = lower value 1.01 | locus YLR258W, strain gsy2, stronger effect = lower value 1.01 | locus YLR262C, strain YPT6 (second series), stronger effect = lower value 0.941 | locus YLR262C, strain YPT6, stronger effect = lower value 1.02 | locus YLR268W, strain sec22, stronger effect = lower value 0.984 | locus YLR320W, strain mms22, stronger effect = lower value 1.01 | locus YLR330W, strain CHS5, stronger effect = lower value 0.988 | locus YLR342W, strain FKS1 (second series), stronger effect = lower value 1 | locus YLR342W, strain FKS1, stronger effect = lower value 0.955 | locus YLR357W, strain rsc2, stronger effect = lower value 0.928 | locus YLR370C, strain arc18, stronger effect = lower value 0.959 | locus YLR371W, strain rom2, stronger effect = lower value 0.975 | locus YLR384C, strain iki3, stronger effect = lower value 0.958 | locus YLR418C, strain cdc73, stronger effect = lower value 0.938 | locus YML016C, strain PPZ1, stronger effect = lower value 0.992 | locus YML032C, strain rad52, stronger effect = lower value 0.999 | locus YML120C, strain ndi1, stronger effect = lower value 0.956 | locus YML124C, strain tub3, stronger effect = lower value 0.991 | locus YMR058W, strain fet3, stronger effect = lower value 0.954 | locus YMR078C, strain ctf18, stronger effect = lower value 0.981 | locus YMR125W, strain sto1, stronger effect = lower value 0.965 | locus YMR129W, stronger effect = lower value 0.971 | locus YMR205C, strain PFK2, stronger effect = lower value 0.978 | locus YMR223W, strain ubp8, stronger effect = lower value 0.959 | locus YMR231W, strain pep5, stronger effect = lower value 0.964 | locus YMR307W, strain GAS1, stronger effect = lower value 0.961 | locus YNL067W, strain RPL9B, stronger effect = lower value 0.999 | locus YNL071W, strain lat1, stronger effect = lower value 0.984 | locus YNL128W, strain TEP1, stronger effect = lower value 0.979 | locus YNL183C, strain NPR1, stronger effect = lower value 0.97 | locus YNL209W, strain ssb2, stronger effect = lower value 0.986 | locus YNL233W, strain BNI4, stronger effect = lower value 0.986 | locus YNL248C, strain rpa49, stronger effect = lower value 0.978 | locus YNL250W, strain rad50, stronger effect = lower value 0.977 | locus YNL271C, strain bni1, stronger effect = lower value 0.967 | locus YNL298W, strain CLA4, stronger effect = lower value 0.985 | locus YNL307C, strain MCK1, stronger effect = lower value 0.99 | locus YNL322C, strain KRE1 (second series), stronger effect = lower value 0.965 | locus YNL322C, strain KRE1, stronger effect = lower value 0.995 | locus YNR049C, strain mso1, stronger effect = lower value 0.971 | locus YNR052C, strain pop2, stronger effect = lower value 0.984 | locus YOL006C, strain TOP1, stronger effect = lower value 0.964 | locus YOL012C, strain htz1 0.703 | locus YOL147C, strain pex11, stronger effect = lower value 0.978 | locus YOR001W, strain rrp6, stronger effect = lower value 0.943 | locus YOR061W, strain CKA2, stronger effect = lower value 0.992 | locus YOR069W, strain VPS5, stronger effect = lower value 0.989 | locus YOR070C, strain gyp1, stronger effect = lower value 0.991 | locus YOR080W, strain dia2, stronger effect = lower value 0.966 | locus YOR083W, strain WHI5, stronger effect = lower value 0.961 | locus YOR106W, strain vam3, stronger effect = lower value 0.943 | locus YOR136W, strain idh2, stronger effect = lower value 0.99 | locus YOR144C, strain elg1, stronger effect = lower value 0.992 | locus YOR184W, strain ser1, stronger effect = lower value 0.978 | locus YOR231W, strain MKK1, stronger effect = lower value 1.02 | locus YOR265W, strain rbl2, stronger effect = lower value 0.965 | locus YOR270C, strain vph1, stronger effect = lower value 0.957 | locus YOR290C, strain snf2, stronger effect = lower value 1.01 | locus YOR316C, strain cot1, stronger effect = lower value 0.987 | locus YPL051W, strain arl3, stronger effect = lower value 0.985 | locus YPL055C, strain LGE1, stronger effect = lower value 0.981 | locus YPL078C, strain atp4, stronger effect = lower value 0.904 | locus YPL106C, strain sse1, stronger effect = lower value 0.947 | locus YPL240C, strain hsp82, stronger effect = lower value 0.968 | locus YPL256C, strain CLN2, stronger effect = lower value 0.993 | locus YPR119W, strain clb2, stronger effect = lower value 0.986 | locus YPR141C, strain kar3, stronger effect = lower value 0.977 | locus YPR163C, strain tif3, stronger effect = lower value 0.976 | locus YPR167C, strain met16, stronger effect = lower value 0.986 | strain wtn01, stronger effect = lower value 0.981

From PubChem BioAssay AID1159580 (chemical genetic matrix, 2015)
